Compound activity: PubChem, several laboratories
This is a sample that favours compounds with a hit; in the whole collection about 3.9% have one here.
Platelet DG rel: modulates dense granule release in human platelets | hit rate 0.22% among 300,000 | human platelet-rich plasma, SFLLRN dense granule ATP release, luminescence | inhibition, %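 (compounds screened at 7.5 µM in platelet-rich plasma)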;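 active means mean replicate score, as percent of positive control, at or above 50; inconclusive means mean below 50 but at least one replicate at or above 50; inactive means mean and every replicate below 50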
SKKanGAS inh: inhibitors of SKKanGAS S. pyogenes growth in kanamycin (SK-promoter or general growth effect) | BacTiter-Glo, 6 h | inhibition, % at 7.5 µM | hit rate 1.3% among 300,000;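 active means mean replicate score, as percent of positive control median, at least 50; inconclusive means mean below 50 but one replicate at or above 50; inactive means mean and every replicate below 50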;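 further: strain carries kanamycin resistance gene driven by streptokinase promoter and grows in 40 µg/ml kanamycin; loss of luminescence reflects streptokinase promoter inhibition or plain growth inhibition; 0% = median of DMSO wells and 100% = positive control at its reference dose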
WT yeast gro inh: growth inhibition of WT yeast, mitochondrial fusion screen. mitochondrial fusion phenotypic screen, WT strain. inhibition, % at 10 µM. hit rate 2.1% among 190,000. AID 1362; in the data active means inhibition above about 58%; tested in S. cerevisiae
PHOSPHO1 block: PHOSPHO1 (human) inhibition; recombinant PHOSPHO1, absorbance phosphatase assay; inhibition, % at 13.3 µM; hit rate 1.1% among 290,000; Q8TCT1; AID 1565; in the data active means inhibition above about 60%
Target sequence (Q8TCT1 whole entry, looked up): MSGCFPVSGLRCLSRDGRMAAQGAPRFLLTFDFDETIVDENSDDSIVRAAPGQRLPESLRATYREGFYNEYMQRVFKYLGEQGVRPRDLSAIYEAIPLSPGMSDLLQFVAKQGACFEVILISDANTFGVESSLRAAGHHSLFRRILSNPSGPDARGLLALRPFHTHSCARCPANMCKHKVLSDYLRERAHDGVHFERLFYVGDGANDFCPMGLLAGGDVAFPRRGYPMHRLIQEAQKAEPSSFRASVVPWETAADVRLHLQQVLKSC
TPT1 inhibitor: blocks Candida albicans tRNA 2'-phosphotransferase; recombinant caTPT1, FP RNA substrate dephosphorylation; inhibition, % at 5 µM; hit rate 0.81% among 300,000; AID 1962;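 active means inhibition above the mean of all tested compounds plus 3 SD, set per screening campaign, cut at about 24% in these data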;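 further: plate controls were DMSO alone for no effect and ferristatin control at 100 nM for full effect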
Rtt109 Vps75: C. albicans Rtt109 histone acetyltransferase inhibition; inhibition, % at 34.9 µM; AID 540336; purified Rtt109/Vps75, ThioGlo CoA-SH fluorescence, 4 h; Q5AAJ8; hit rate 0.16% among 330,000;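 active means inhibition of at least 50% in every replicate; inconclusive means best replicate reaches 50% inhibition but some replicates fall short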
* = called active by the depositor; ? = inconclusive; . = not tested or not shown.

SMILES	Platelet DG rel	SKKanGAS inh	WT yeast gro inh	PHOSPHO1 block	TPT1 inhibitor	Rtt109 Vps75
Cc1cccc(C)c1OCC(O)Cn1c2ccccc2c2ccccc21 (stereo not drawn)	-3.0	88.0*	83.1*	15.9	-3.7	6.9
CCn1cc(C(=O)N2CCc3ccccc32)c(=O)c2cc(S(=O)(=O)N(C)C3CCCCC3)ccc21	-5.5	7.5	83.3*	-0.2	-2.3	-3.5
Cc1ccc(C(=O)N2CCN(S(=O)(=O)c3ccc(Br)cc3)CC2)o1	-0.2	-0.1	.	21.7	-2.4	10.8
CCCCSc1nc(C)cc(SCC(=O)N/N=C/c2cccc(OC)c2O)n1	2.1	69.8*	16.7	11.5	-6.5	8.1
CCCn1c(N)c(C(=O)COC(=O)/C=C/c2ccc(OC(F)F)c(OC)c2)c(=O)[nH]c1=O	.	.	.	.	.	1.8
CC(C)c1ccc(C(C)NCCS(=O)(=O)c2ccc(Cl)cc2)cc1 (stereo not drawn)	7.0	-4.0	.	72.6*	0.7	8.0
COC(C(=O)Nc1ccnn1C1CCN(Cc2nccs2)CC1)c1ccccc1 (stereo not drawn)	8.2	50.9*	.	6.1	-2.1	-0.3
Cc1ccc(Cn2nc3c(cc2=O)CCc2ccccc2-3)cc1	-6.4	20.8	73.8*	1.5	-4.3	-0.9
Cc1ccc(NC(=O)Nc2ccccc2)cc1[N+](=O)[O-]	25.2	-3.8	-6.3	10.8	-2.6	-0.2
O=C(OCC(=O)c1ccc(Cl)cc1Cl)c1cnccn1	-3.1	-4.7	.	24.0	1.1	-4.4
Cc1cc(C)nc(SCC(=O)Nc2ccc(Br)cn2)n1	15.1	0.2	-23.0	-4.6	-0.1	-0.6
CCN1C[C@@H]2[C@@H]3C(=O)N(Cc4ccccc4)C(=O)[C@@H]3[C@](CC)(C(=O)OC)N2C1=NCc1ccccc1	.	.	.	.	.	3.5
CCCN(Cc1cc2ccc(C)cc2[nH]c1=O)C(=O)c1cccnc1	-3.2	2.8	-8.1	-5.7	4.1	-1.8
O=C(c1cccc(Cl)c1)N1CCC2CC1c1cc(N3CCOCC3)ccc12 (stereo not drawn)	.	.	.	.	.	-5.7
COc1cc2c(cc1OC)-c1cc3ccc4c(c3c[n+]1CC2)OCO4	-12.3	7.9	60.0*	8.4	-67.6	1.7
C(=C\c1ccc2ccccc2n1)/c1ccccc1	45.0	15.5	.	28.5	-0.5	-3.2
O=C(N1CCN(c2ccccn2)CC1)N1c2ccccc2Sc2ccccc21	-2.7	6.9	71.5*	1.3	-1.7	-6.8
Cc1cccc(N2CCN(C(=O)CCNS(=O)(=O)c3ccc4c(c3)oc(=O)n4C)CC2)c1C	7.4	5.5	.	62.9*	-0.8	3.0
Cc1c(Cl)cccc1NC(=O)CN(C1CCCCC1)S(C)(=O)=O	4.4	5.3	.	23.9	2.4	11.3
COCCN1C(=O)/C(=C/c2ccc(OCc3ccc(C(=O)O)cc3)c(OC)c2)SC1=Nc1ccccc1	-1.2	91.0*	58.9*	-8.2	-5.9	-0.5
CCOC(=O)N1CCN(C(=O)c2ccc3c(c2)sc2nc(-c4ccc(OC)cc4)cn23)CC1	0.2	44.9	-4.7	35.2	1.6	-16.3
CCNc1nc(NC(C)(C)C)nc(N2CCCC2)n1	3.2	9.9	60.5*	11.3	-2.9	-1.5
O=S1(=O)CCN(Cc2csc(-c3cccs3)n2)CC1	52.5*	4.2	.	42.1	-1.4	-3.0
Cc1ccc(NC2=NCC(Cc3ccc(Br)cc3)S2)cc1 (stereo not drawn)	2.9	85.3*	92.8	32.4	-0.3	-0.8
CCOC(=O)CSc1nc2ccccc2c(=O)n1CCN1CCOCC1	-5.5	-2.3	8.8	6.3	0.9	-12.2
Cn1c(SCc2cc(=O)n3cc(Br)ccc3n2)nnc1C1COc2ccccc2O1 (stereo not drawn)	-6.1	-11.5	-3.4	73.3*	-0.6	.
c1ccc(Cc2nn3c(COc4ccccc4)nnc3s2)cc1	-4.4	-16.6	5.5	65.8*	-0.4	-12.8
CCOc1ccc(S(=O)(=O)N2CCCCC2)cc1NC(=O)CCNC(=O)c1ccco1	.	.	.	.	.	1.5
COc1ccc(-n2nnnc2SCC(=O)N2CCOCC2)cc1	-4.4	0.0	7.7	-2.0	-0.4	15.3
O=C(NC(=S)Nc1ccc(-c2ccc(CO)o2)cc1)c1cccs1	6.7	.	8.3	9.4	18.2	-1.6
